# Legend:
# Experiment in all cases: PBM binding z-score (relative to random genomic background probes); higher = stronger binding; sequences stand for … in GC…GCGATTGACAGCGTAGAATGAAGG
# [1] = test system: RARb homodimer (NR concentration 270 nM)
# Outline: (§1)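 Regression normalization was applied to scanned fluorescence from custom Agilent 4×180K protein-binding microarrays. Before scanning, arrays were incubated 1 h with ligand-free nuclear receptor dimers, and binding was detected with antibodies against each partner (one per run). Binding z-scores use the random background probes as reference.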
# [2] = test system: RARg:RXRa (NR concentration 270 nM, RXRa partner concentration 90 nM)
# Outline: as §1
# [3] = test system: RARg homodimer (NR concentration 270 nM)
# Outline: as §1
# [4] = test system: RXRa DBDmut IVT, anti-RXR (DBD mutation: RXRa K156A/R161A, NR concentration 90 nM)
# Outline: as §1
# [5] = test system: RXRa homodimer (NR concentration 180 nM)
# Outline: as §1
# [6] = test system: THRa:RXRa (NR concentration 90 nM, RXRa partner concentration 90 nM)
# Outline: as §1
# [7] = test system: THRa homodimer (NR concentration 90 nM)
# Outline: as §1
# [8] = test system: VDR homodimer (NR concentration 270 nM)
# Outline: as §1
Sequence,PBM binding z-score [1],PBM binding z-score [2],PBM binding z-score [3],PBM binding z-score [4],PBM binding z-score [5],PBM binding z-score [6],PBM binding z-score [7],PBM binding z-score [8]
ATAGGTAGGTTACATCCGGGTCATTCAGGCTATG,2.84,3.6,2.45,0.326,2.96,3.77,2.45,3.59
CAAACTTGGTCACAGAGGTCAAAGTCCGTGCGTA,4.73,5.89,5.25,2.34,6.56,3.98,1.36,4.8
CCTTACAGGTCACTGACAGGTTATAGCATTTGGA,3.83,5.94,5.46,2.62,4.91,3.28,0.808,1.41
CCTTACGGGTCAAGGCTATAGCACGGGTGGTACG,2.91,4.66,4.36,0.343,5.14,2.39,-0.0277,0.575
CGTCCATGGTCAGCAGGTCAGTGAAAGCGACGTG,2.46,1.81,2.05,-0.144,0.937,0.887,-0.0849,-0.456
CGCCCAAGGTCAAAGGTCAGTGAAGAGATGACGG,5.66,8.68,8.27,3.9,10,4.83,2.31,3.24
TCTTGTAGATCGAAGGTTAAGAAAGCCGAAGCCT,0.0841,0.243,-0.136,0.423,0.859,0.418,-0.559,-0.284
ACCTCTAGGTAAAGTTCAGTGAAAGATCGATAGA,2.27,1.59,2.19,1.47,0.983,0.866,-0.127,1.51
CCTGCTGGGCCACGAAAGGTCATTGATTCAGTGA,4.56,4.89,4.55,0.711,5.39,3.87,0.572,2.37
CGTCCAAGGTCAGAGAGGTCGGTGAATGCCGAGT,4.09,4.84,5.91,2.7,3.93,3.66,1.38,3.09
CGAACTAGGTCTTCCAGGACAGTGAATACATTGA,0.194,0.154,0.415,0.373,-0.0434,1.71,0.787,0.0101
AGTCAAAGTTCATCTAGGTAACGGAAGATATGCT,4.04,5.6,6.13,4.58,4.85,3.33,0.388,5.59
CCTTACGGGCCAAGGTTATAGCACGGGTGGTACG,0.655,0.306,0.628,-1.14,0.273,0.713,0.104,0.207
TCAGCCAGGTGAAGGTAACTCAGGTACGCAGTCG,0.236,0.119,-0.0268,0.397,0.607,1.8,0.391,-0.347
AGAATAAGGTTATTAAGATCAGGGAATTGCGGTC,1.1,1.39,1.13,1.47,1.58,2.42,0.933,0.967
TCATATAGGTAAACGGGTGAAAGTCCGTAAGTTA,0.485,0.423,0.128,1.05,1.03,0.421,-0.157,0.053
CCTAATGGGCCATCAGGTCATTGATATCAACGTT,2.76,2.27,2.23,0.496,1.39,3.38,2.92,1.57
AATACAGGGTCACTAAGCCAGAGTAGGTACGAAT,3.03,5.07,4.83,2.77,5.39,3.33,1.13,2.35
GGAACGAGGGCATTCGAGTTGAGAGCATGGCGAT,0.91,1.14,1.31,2.99,1.05,3.58,-0.815,2.68

Sequence,PBM binding z-score [1],PBM binding z-score [2],PBM binding z-score [3],PBM binding z-score [4],PBM binding z-score [5],PBM binding z-score [6],PBM binding z-score [7],PBM binding z-score [8]
TTACCAATGTGAAGGTCGTTGATCCCTCTGTAGA,1.25,0.262,0.216,0.586,1.05,0.82,0.201,1.04
CCTACTGGGCCAAAGATCATTGATTCCAATGCTC,-0.626,0.0876,-0.132,-0.275,0.0908,-0.415,-0.657,-0.324
TCATCTAGGTAAATGCTAGGTGAAAGTCCGATCT,0.149,0.279,0.0447,1.17,0.38,1.28,0.631,-0.208
ACAGACAGGTGATGAAGGTATCTCAGGCTATCAT,0.276,0.119,0.27,-0.321,0.203,0.741,-0.068,-0.586
CGAACTAGGTCATTGACAGCACAGTGAATAGTAA,2.36,3.46,4.03,2.29,2.47,2.31,0.694,1.08
CCTTACGGGTCACTGACCGGTTATAGCATTTGGA,3.25,5.43,4.56,1.45,4.82,2.56,0.389,0.995
TCTGCTATGTCAGTTGGTCAGCTAACGAGCTGCC,0.0404,-0.0925,-0.134,0.0834,-0.0847,-0.538,-1.16,-0.982
TAGCCTAGGTCATGCGGGCCCGTATAGTGTCGGC,2.9,3.77,4.19,0.324,3.06,3.06,1.33,0.149
CAGCCTAGGTCAGGGCCAGTAGAGGAGGAACGTT,2.31,2.91,3.9,-0.543,1.35,1.88,0.411,0.169
ACTATTAGTTCACTTAGGGCAACCGATACGACGC,1.93,2.02,2.25,2.72,1.04,3.1,0.596,2.32
GTACCAAGGTGAATAGGTCATTGATGAGTAGGCG,3.98,4.79,3.34,-0.0633,3.5,2.82,0.757,0.849
ATCGAAAAGTCGTGAGGTGAGTATACAGAAAGGC,0.17,0.561,0.564,-0.691,0.466,1.68,1.14,-0.0663
TCATATAGGTAAACAAGTGAAAGTCCGTAAGTTA,0.321,0.396,0.548,1.76,1.12,0.265,0.0631,0.508
TCGAGTAGGTTAGTCGGGGCATTCAGCCAACATA,0.309,-0.257,-0.115,0.217,-0.227,0.885,-0.0985,0.0153
TCTAGCAGGCCAGAGGGTGACTCAAGAGGTACGG,0.225,0.176,-0.109,-0.237,0.486,-0.0515,-0.795,-0.534
ACAGACAGGTGATGAAGGTAACTTAGGCTATCAT,0.348,0.286,0.467,-0.093,0.298,0.532,0.0402,0.0918
AGAACGAGGGAAATGAGTTGATAGCACGGGTGGC,-0.754,-0.0436,0.0126,-0.228,-0.0737,-0.188,-0.839,0.141
TCTTGTAGATCAGCAGGTTAAGATAGCTGGCCAA,-0.0544,-0.0434,-0.135,0.631,0.48,0.172,-0.238,-0.295
TCGAGTAGGTTACCAATGGGGCATTCATCTTTCT,0.835,1.03,0.586,0.151,0.759,0.223,-0.282,-0.179

Sequence,PBM binding z-score [1],PBM binding z-score [2],PBM binding z-score [3],PBM binding z-score [4],PBM binding z-score [5],PBM binding z-score [6],PBM binding z-score [7],PBM binding z-score [8]
CGAACTAGGTCTAGGACAGTGAATCTCCGCACGC,-0.234,-0.33,-0.233,0.104,-0.217,0.316,0.0986,-0.409
TATACAGGGTCAAAGACCAGAGTACGAATGTCGA,2.94,5.15,4.53,2.82,5.89,3.2,0.651,2.81
CAAACTGGGTCAAAGGTCAAAGTCGAGCCAACCA,5.2,8.56,7.31,2.55,10.1,4.51,1.31,3.12
TCAGACAGGAGAAGGTAACTCAGGTACGCAGTCG,-0.2,0.286,0.356,1.23,0.47,0.913,0.177,-0.0806
TGAATGAGGTTAAAGATCAGGGATCGTGGCGTCG,0.409,2.25,1.11,0.89,3.63,2.33,0.0472,-0.0606
CGTCCAAGGTCACAGGTCAGTGAAGAGATGACGG,5.03,6.75,7.51,3.42,7.67,4.36,3.28,2.75
TCGAGTAGGTTAGGTGCATTCAGAATGGCGTCGA,0.197,-0.25,-0.0841,1.04,0.1,-0.142,-0.111,1.47
ACTATTAGTTTACTTAGGGCAACCGATACGACGC,0.74,0.56,1.01,1.17,0.51,1.66,0.312,0.435
GGAACGAGGGCAAAGTTGGTAGCATCTGTCGACG,1.14,1.46,1.52,2.47,1.14,1.09,-0.0808,1.46
GGAACGAGGCCAAGTTGATAGCAGAGTTTGATGG,0.533,0.334,1.03,1.18,-0.0996,0.407,-0.535,0.778
CCCAGTTGGTCAAGGTCACACACGCTATAGGTAC,4.34,4.75,4.74,2.13,4.74,4.16,4.46,4.2
TCGAGTAGGTTAGTCGGGGTATTCAGCCAACATA,-0.161,-0.227,-0.435,0.0822,-0.0938,1.71,-0.175,-0.161
TAGCGTAGGTCATTCAGGGGCCAGTATAGAAAGC,3.37,6.52,5.07,1.79,3.93,3.56,-0.427,1.25
CCAGACAGGTGAAACGTAACTCAGTCTGGTACGC,0.0638,0.203,0.432,0.0553,0.53,-0.118,-0.567,-0.448
TAGCTTAGGTCATTCAGGGGCCAGTATAGAAAGC,3.41,6.43,5.18,2.36,3.35,3.72,1.83,1.69
GCTAGTTGGTCAGTAAAAGGTCACCCACCGGTCG,5.12,5.56,4.94,-0.12,5.13,3.42,1.89,1.26
CCTACTGGGCCAAGGTCACTGATCAGTCAAAGCA,3.91,4.17,4.29,0.302,3.92,3.6,2.65,2
GCGACTGGGGCATAAGCAGGTTACCATAACTTAA,0.55,0.617,0.393,0.0117,0.39,0.914,-0.368,-0.246
